Assay outcomes from PubChem.
M1 ag parental: nonselective activator or artifact in parental CHO-K1 cells; Fluo-8 calcium fluorescence; scaled to maximal ATP response, vehicle zero; activation, % at 3 µM; actives 0.48% (n = 360,000); in the data active means activation above about 15%;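 further: untransfected CHO-K1 host cells lacking M1 receptor as counterscreen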
CHRM1 agonist: human M1 muscarinic receptor agonism; P11229; actives 0.33% (n = 360,000); activation, % at 3 µM; CHO-K1 hM1, Fluo-8 calcium fluorescence, agonist mode; 0% DMSO, 100% acetylcholine EC100;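 active means activation above the run's mean compound activation plus 3 SD, cut at about 16% in these data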;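 further: peak over basal fluorescence ratio within a 140 s kinetic read after compound addition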
Target sequence (P11229 whole entry, looked up): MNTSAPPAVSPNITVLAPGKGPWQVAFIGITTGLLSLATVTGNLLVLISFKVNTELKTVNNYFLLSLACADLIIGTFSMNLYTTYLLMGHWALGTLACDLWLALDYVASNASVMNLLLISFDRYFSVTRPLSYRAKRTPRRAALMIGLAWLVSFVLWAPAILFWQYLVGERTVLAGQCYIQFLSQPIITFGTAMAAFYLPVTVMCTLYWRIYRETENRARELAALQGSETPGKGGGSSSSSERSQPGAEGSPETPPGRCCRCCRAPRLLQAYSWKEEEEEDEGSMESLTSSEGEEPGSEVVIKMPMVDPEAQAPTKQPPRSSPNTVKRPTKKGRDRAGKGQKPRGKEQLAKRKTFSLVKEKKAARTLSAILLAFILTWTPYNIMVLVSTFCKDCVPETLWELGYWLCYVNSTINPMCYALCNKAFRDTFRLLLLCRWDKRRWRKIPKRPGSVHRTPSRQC
CHO-K1 Ca PAM: counter-screen for M1 PAMs: effect in parental CHO-K1 cells. ATP EC20, Fluo-8 calcium fluorescence; 0% at ATP EC20, 100% at ATP max. activation, % at 3 µM. actives 0.02% (n = 360,000). AID 602247;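 active means activation above the run cutoff, the mean activation of all test compounds plus 3 SD, cut at about 40% in these data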;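 further: peak over basal fluorescence ratio in a 140 s read after ATP addition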
CHO-K1 Ca antag: nonselective inhibitor or artifact in parental CHO-K1 cells. actives 0.6% (n = 360,000). inhibition, % at 3 µM. ATP-induced calcium, Fluo-8 fluorescence. AID 602250;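 active means inhibition above a per-plate cutoff, the plate's mean sample inhibition plus 3 SD, cut at about 24% in these data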;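 further: 0% = DMSO plus EC80 ATP and 100% = DMSO alone without ATP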
CHRM1 PAM: human CHRM1 positive allosteric modulation | activation, % at 3 µM | AID 588819 | P11229 | actives 0.088% (n = 360,000) | CHO-K1 hM1, Fluo-8 calcium fluorescence, ACh EC20; 0% = ACh EC20, 100% = maximal ACh; in the data active means activation above about 19%, passing the limit was not always enough
M1 antag: blocks human M1 muscarinic receptor. inhibition, % at 3 µM. CHO-K1 hM1, Fluo-8 calcium fluorescence, ACh EC80 antagonist. actives 1.3% (n = 360,000);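 active means percent inhibition above its own plate's cutoff, namely the mean of that plate's compound wells plus 3 SD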;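 further: peak over basal fluorescence ratio during 140 s after agonist addition; 0% = ACh EC80 plus DMSO and 100% = DMSO alone without agonist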
An asterisk follows results filed as active; . = not tested or not shown; ! = repeats disagree. A selection: hits, their analogues and other compounds. The true share with any hit is near 2.3%.

SMILES | M1 ag parental | CHRM1 agonist | CHO-K1 Ca PAM | CHO-K1 Ca antag | CHRM1 PAM | M1 antag
Cc1cc2c(NCCc3ccccc3)ncnc2s1 | 12 | 4 | -16 | 24* | -5 | 24
Cc1ccc(S(=O)(=O)N2CCC(C(=O)OCC(=O)N(C)C3CCCCC3)CC2)cc1C | 1 | -4 | -19 | 8 | 2 | -7
Cc1nccn1-c1ccc(NC(=O)[C@H]2O[C@@H](n3ccc(N)nc3=O)[C@H](O)[C@@H]2O)cc1 | 1 | . | 13 | -16 | . | .
CCOC(=O)C1CCN(CCC(=O)Nc2cccc(Cl)c2C)CC1 | 2 | 13 | 0 | -13 | -7 | -5
CC(=O)N1CCN(C(=O)/C(C#N)=C/c2ccc3c(c2)OCO3)CC1 | 0 | 4 | 9 | -12 | 34* | -29
COc1cccc(OC)c1C(=O)NCCOc1cc(C)cc(C)c1 | 15* | 1 | 4 | 10 | 6 | -11
COc1cc2c(cc1OC)C(C)N(C(=O)CCc1c[nH]c3ccccc13)CC2 (centres undefined) | 5 | -3 | -4 | 13 | -3 | 3
CCN(C(=S)Nc1cccc2ccccc12)c1ccccc1 | 0 | 1 | -14 | 13 | 9 | -3
CCOC(=O)C1CCCN(C(=O)Nc2cccc(Cl)c2)C1 (centres undefined) | 1 | 55* | 24 | -12 | -24 | 20
COc1ccc(CCNC(=O)c2ccccc2NC(=O)CN2CCN(c3ccccc3O)CC2)cc1 | 8 | 2 | 10 | 7 | -8 | 28*
COc1ccc(CCN(C)C(=O)COc2ccc(C(=O)c3ccccc3)cc2)cc1OC | 1 | -1 | -17 | -1 | -1 | 3
Cc1ccc(Cl)cc1-c1cc(C(=O)NCc2cc(C(F)(F)F)cc(C(F)(F)F)c2)[nH]n1 | 1 | -3 | 11 | -3 | -24 | 47*
CN(CC(=O)Nc1ccccc1Cl)C(=O)COC(=O)/C=C/c1ccccc1 | 1 | 2 | -20 | -6 | 12 | 2
CCOc1ccc(C(=O)Nc2cc(-c3nc4ccccc4[nH]3)ccc2Cl)cc1[N+](=O)[O-] | 7 | 1 | -5 | 26* | -13 | 37*
CCC(CC)C(=O)OCC(=O)C1(O)CCC2C3CCC4=CC(=O)CCC4(C)C3C(O)CC21C (centres undefined) | 3 | 0 | -14 | -2 | -29 | 68*
COc1ccc(NC(=O)N[C@@H](Cc2ccccc2)C(=O)NN)cc1 | 1 | -3 | 25 | -8 | 9 | -15
Cc1ccc(-c2nn3cnnc3c3ccccc23)cc1C | 0 | -4 | -4 | 24* | 7 | -14
O=C(CNC1CCCCC1)Nc1cccc([N+](=O)[O-])c1 | -1 | -1 | -25 | 5 | 9 | -5
Nc1nc(N)c(N=O)c(Nc2cccc(Cl)c2)n1 | 5 | . | 24 | -29 | . | .
COc1ccc(N(C)S(=O)(=O)c2cccc(C(=O)Nc3nc4ccccc4[nH]3)c2)cc1 | 8 | -4 | -13 | -7 | -15 | 34*
C[C@H](NC(=O)c1ccc(C(C)(C)C)cc1)C(=O)N1CCN(C/C=C/c2ccccc2)CC1 | 5 | 38* | 16 | -22 | -16 | 46*
CCC1Oc2ccccc2N(CC(=O)NCCCN2CCOCC2)C1=O (centres undefined) | -1 | -4 | -1 | 27* | 8 | -2
CC(C)N1CCCC(C)(C(=O)Nc2cccc(Oc3ccccc3)c2)C1 (centres undefined) | 0 | -10 | 14 | -14 | -20 | 36*
CCOC(=O)c1cc(C(=O)c2cc(F)ccc2O)coc1=N | 2 | -2 | 13 | -7 | 8 | -12
C=CCc1cc(Cl)ccc1OCCCNCCO | 2 | -12 | 4 | 3 | -2 | -2
SMILES | M1 ag parental | CHRM1 agonist | CHO-K1 Ca PAM | CHO-K1 Ca antag | CHRM1 PAM | M1 antag
OC(CN1CCN(Cc2ccccc2)CC1)c1ccc(F)cc1 (centres undefined) | 2 | -8 | 18 | -4 | 2 | -3
CCOc1cc(C=O)cc(Br)c1OCC(N)=O | 0 | -4 | 22 | -3 | 12 | -11
C[N+](C)(C)C/C=C1/COCO1 | 0 | 91* | 19 | -7 | -17 | 96*
CS(=O)(=O)N(CC(=O)NC1CC1)C1CCCCC1 | 0 | -5 | 13 | -5 | 3 | -2
O=C(Nc1cccc(/C=C/c2ccccn2)c1)c1ccc(-n2cncn2)c([N+](=O)[O-])c1 | 10 | 1 | -15 | 7 | -8 | 20*
CN(C)CCOC(C1CCCCC1)C1CCCCC1 | 9 | -5 | 36 | -17 | -20 | 49*
CCC(C)N1CCN(C(=O)C2CCN(S(=O)(=O)c3c(C)noc3/C=C/c3ccco3)CC2)CC1 (centres undefined) | -1 | -6 | -18 | 10 | -24 | 80*
CC1CC(C)(C)CC2(C1)NC(=O)N(CC(=O)N1CCN(S(=O)(=O)c3cccc(Cl)c3Cl)CC1)C2=O (centres undefined) | 0 | -6 | -15 | 12 | -20 | 45*
O=C(CCCSc1nc2ccccc2[nH]1)NCc1ccc(Cl)cc1 | 3 | -11 | 7 | 2 | 5 | -4
O=C(NC(=S)Nc1ccccc1OC(F)F)c1ccc2c(c1)OCO2 | 0 | -6 | 3 | 3 | -7 | 17
Cc1cc2nc(-c3ccccc3)c(Cc3ccsc3)n2c(C)c1Br | 0 | . | 11 | -15 | . | .
Cc1ccc(C(=O)Oc2ccccc2N2CCOCC2)cc1 | 20* | -2 | 8 | -4 | 1 | -3
CN1CCC(=O)N([C@H](CSc2ccc(Br)cc2)c2ccccc2)CC1 | 1 | -13 | 4 | -3 | -38 | 55*
Cc1ccc(C(=O)N[C@@H](Cc2ccccc2)C(=O)N2CCC3(CC2)NCCc2[nH]cnc23)cc1C | 1 | -6 | 0 | -7 | -20 | 47*
O=C(CCc1nc(-c2ccccc2F)no1)Nc1ccc(Oc2ccccc2)cc1 | 8 | 0 | -3 | 24* | -11 | 16
O=S(=O)(c1ccc(NC(=S)NC2CCCC2)cc1)N1CCCC1 | 4 | -7 | -10 | 25* | -15 | 10
Cc1ccc2cc(S(=O)(=O)NCCCN3CCOCC3)ccc2c1 | 19* | -12 | 23 | -1 | 8 | 4
CCN(c1ccccc1)S(=O)(=O)c1cccc(C(=O)N2CCN(S(=O)(=O)c3ccccc3)CC2)c1 | 10 | 0 | 8 | 1 | -10 | 15
CN(NC(=O)C(=O)NCc1ccco1)C(=O)Nc1ccc(Cl)cc1 | 10 | 8 | -5 | 27* | -7 | 14
COc1ccccc1-c1csc(C(C)(O)c2cccc(F)c2)n1 (centres undefined) | 0 | 1 | 14 | -14 | 13 | -10
O=C(C[N+]1(CC#Cc2ccccc2)CCCCC1)c1ccccc1 | 0 | -6 | -14 | 3 | -16 | 44*
